proKLK7 act = proKLK7 zymogen activators, primary screen, biochemical, fluorescence intensity. Kallikrein-7 (Homo sapiens), P49862. purified proKLK7, EDANS-DABCYL substrate fluorescence; 100% is mature enzyme control, 0% vehicle. activation, % at 7 µM. 0.9% of 370,000 active;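 active = activation above the mean of all tested compounds plus 3 SD, computed per campaign excluding outliers beyond control limits, cut at about 13% in these data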
Target sequence (P49862 whole entry, looked up): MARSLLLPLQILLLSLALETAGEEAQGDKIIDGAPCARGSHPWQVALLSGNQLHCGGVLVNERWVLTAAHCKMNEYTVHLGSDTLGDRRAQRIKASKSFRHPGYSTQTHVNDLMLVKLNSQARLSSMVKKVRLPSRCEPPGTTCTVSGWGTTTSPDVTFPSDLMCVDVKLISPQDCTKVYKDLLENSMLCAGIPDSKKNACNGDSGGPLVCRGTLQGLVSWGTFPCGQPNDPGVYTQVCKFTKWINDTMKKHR
MsrA act = bovine MsrA enzyme activators, primary screen, biochemical, absorbance, HTS | Methionine sulfoxide reductase A (Bos taurus) | purified bovine MsrA, absorbance read-out | activation, % at 10.6 µM | 0.3% of 360,000 active; in the data active = activation above about 7.5%
MsrA inh = bovine MsrA enzyme inhibitors, primary screen, biochemical, absorbance, HTS. Methionine sulfoxide reductase A (Bos taurus). purified bovine MsrA, absorbance read-out. inhibition, % at 15.5 µM. 0.75% of 360,000 active. AID 651718, 2012; in the data active = inhibition above about 4.5%
SMARCA2 activ = SMARCA2 (BRM) function activators, primary screen, cell-based, luminescence, high throughput. MG213 cells, MMTV-luciferase reporter, dexamethasone, overnight. activation, % at 9.1 µM. 1% of 370,000 active; in the data active = activation above about 7.8%
SMARCA2 conf = SMARCA2 (BRM) function activators, confirmation, cell-based, luminescence, triplicate. shares compounds with SMARCA2 activ. MG213 cells, MMTV-luciferase with dexamethasone, overnight; MG213 cells expressing E1A, Rb sequestered; DMSO wells 0%, reference activator 100%. activation, % at 9.1 µM. 30% of 3,500 active. AID 652260, 2013;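 active = activation above its plate's cutoff, the mean activation of tested wells plus 3 SD, cut at about 7.9% in these data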
VP16 Luc act = GAL4-VP16 luciferase reporter activation, counter-screen for SMARCA2 (BRM) activator project, cell-based, pG5luc, luminescence, high throughput; shares compounds with SMARCA2 activ; HEK293 GAL4-VP16 pG5luc reporter; scaled: DMSO wells 0%, SAHA wells 100%; activation, % at 9.1 µM; 41% of 3,500 active; AID 686939, 2013;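 active = activation above the solvent-only control well mean plus 3 SD, averaged across control plates, cut at about 5.2% in these data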
Each line names hits and unclear results; the compound was inactive in the other large screens (follow-up assays come after a bar, where shown). Rows were chosen to be rich in hits. Some 2.8% of all compounds tested hit in one or more screens of this group.

CN(Cc1ccccc1)C(=O)OCc1cn(Cc2ccccc2F)nn1	none (no result: MsrA act, MsrA inh)
Cc1ccc(NC(=O)C2C(C(=O)O)C3C=CC2C32CC2)cc1 (stereo not given)	SMARCA2 activ 9.8 | SMARCA2 conf inactive | VP16 Luc act inactive
Cc1cc(-n2cnnn2)ccc1C(C)C	SMARCA2 activ 8.5 | SMARCA2 conf inactive | VP16 Luc act inactive
Cc1csc(C)[n+]1CC(=O)c1ccccc1	none
CC(C)(C)C(=O)NC1CCCCN(Cc2ccc(Cl)cc2)C1=O (stereo not given)	none (no result: MsrA act, MsrA inh)
Cc1ccc(/C=N/NC(=O)c2ccccn2)o1	SMARCA2 activ 11 | SMARCA2 conf inactive | VP16 Luc act inactive
Cc1ccc2nc(-c3ccc(SCC(=O)Nc4ccc5c(c4)OCCO5)nc3)[nH]c2c1	SMARCA2 activ 9.8 | SMARCA2 conf inactive | VP16 Luc act 19.4
COC(=O)CCCNC(=O)c1ccc(OC2CCN(CCc3ccccc3)CC2)cc1	none
COP(=O)(OC)C(Cc1ccccc1)NC(=O)CNC(=O)OCc1ccccc1 (stereo not given)	none (no result: MsrA act, MsrA inh)
N#CC1(NC(=O)COC(=O)/C=C/c2ccc3ccccc3n2)CCCCC1	SMARCA2 activ 9.4 | SMARCA2 conf 8.3 | VP16 Luc act inactive
CCOC(=O)Cn1cc(CN2CCS(=O)(=O)N(Cc3ccc(F)cc3)C(C(=O)OC)C2)nn1 (stereo not given)	SMARCA2 activ 8.5 (no result: MsrA act, MsrA inh) | SMARCA2 conf inactive | VP16 Luc act inactive
COc1ccccc1OCCOc1ccccc1/C=N/n1cnnc1	none
Cc1cc(-c2cn3ccccc3n2)c(C)n1-c1ccccc1	SMARCA2 activ 10 | SMARCA2 conf inactive | VP16 Luc act 8.2
COC(=O)[C@]12C[C@H](CC(=O)NCc3ccccc3)C(=O)N(CCc3ccc(OC)c(OC)c3)C1=C[C@H](C1CCCC1)O[C@@H]2C	none (no result: MsrA act, MsrA inh)
O=S1(=O)c2ccc(N3CC[C@H](O)C3)cc2OCCCN1C1CC1	none (no result: MsrA act, MsrA inh)
Cc1ccc(SCC(=O)Nc2ccc(N3CCN(C)CC3)c(F)c2)cc1	SMARCA2 activ 11 | SMARCA2 conf inactive | VP16 Luc act inactive
O=C(c1cc2ccccc2oc1=O)N1CCOCC1	SMARCA2 activ 8.0 | SMARCA2 conf 15 | VP16 Luc act inactive
Cn1c(=O)c2cc(S(=O)(=O)N3CCN(c4ccccc4Cl)CC3)ccc2n(C)c1=O	none (no result: MsrA act, MsrA inh)
CC(COc1cccc(C(F)(F)F)c1)CN1CCC(C(O)(c2ccccc2)c2ccccc2)CC1 (stereo not given)	none (no result: MsrA act, MsrA inh)
CC1CN(Cc2c(O)ccc3c2oc(=O)c2ccccc23)CC(C)O1 (stereo not given)	none
COc1ccc(OCC(=O)OC(C)CN2CCOCC2)cc1 (stereo not given)	SMARCA2 activ 8.8 | SMARCA2 conf inactive | VP16 Luc act inactive
CC1CCC(NC(=O)C2c3ccccc3C(=O)N2CCCN2CCOCC2)CC1 (stereo not given)	none
COc1cccc(NC(=O)c2nn(C)cc2Br)c1	SMARCA2 activ 8.0 | SMARCA2 conf inactive | VP16 Luc act inactive
O=C(Oc1oc(-c2ccco2)nc1C=Nc1ccccc1)c1ccoc1	none
Cn1c(SCC(=O)Nc2ccc3cn[nH]c3c2)nnc1-c1cnccn1	none
Cc1noc(C)c1-c1ccc(C(=O)Nc2ccc(C(C)C)cc2)c2occc12	none
CCC(NC(=O)c1ccc2c(ccn2Cc2cccc(-c3ccc(C(=O)O)cc3)c2)c1)c1ccccc1 (stereo not given)	none (no result: MsrA act, MsrA inh)
CC(C)NC(=O)C1(C)CCCN1C(=O)c1ccccc1Br (stereo not given)	none
C[C@H]1C(c2ccccc2F)O[C@]2(C[C@H](O)c3ccccc3O2)C[C@@H]1O (stereo not given in full)	none (no result: MsrA act, MsrA inh)
CCC(=O)Nc1cc(-c2cc3ccccc3oc2=O)ccc1OC	SMARCA2 activ 9.3 | SMARCA2 conf 10.9 | VP16 Luc act 9.6
NC(=O)C1(Nc2ccc(Br)cc2)CCCC1	none
CC(/C=N/NC(=O)c1ccccn1)=C\c1ccco1	SMARCA2 activ 8.7 | SMARCA2 conf 12 | VP16 Luc act 14
O=C1NCCCC1C(=O)N/N=C/c1ccccc1 (stereo not given)	SMARCA2 activ 8.8 | SMARCA2 conf inactive | VP16 Luc act inactive
CCN(CCn1cccn1)C(=O)CCc1nnc(CCCc2ccccc2)o1	SMARCA2 activ 8.7 | SMARCA2 conf 11 | VP16 Luc act 6.4
COC(=O)C1=CN(c2ccc(Oc3ccccc3)cc2)C(N)=C(C#N)C1c1ccc(-c2ccccc2)cc1 (stereo not given)	none (no result: MsrA act)
Cc1ccc(/C=C/c2nnc(-c3cccs3)o2)cc1	SMARCA2 activ 11 | SMARCA2 conf inactive | VP16 Luc act 9.0
O=C1Nc2ccccc2S/C1=C/c1cccs1	SMARCA2 activ 10.4 | SMARCA2 conf inactive | VP16 Luc act inactive
CCOC(=O)/C(C#N)=C1/C=Nc2ccccc2N1	none
O=C(C[n+]1ccc(Cc2ccccc2)cc1)Nc1ccc([N+](=O)[O-])cc1Cl	none
Cc1ccc(S(=O)(=O)N2CC3C(=O)C[C@@H](c4ccccc4)N(S(=O)(=O)c4ccc(CCCOCCOCCNC(=O)OC(C)(C)C)cc4)C3CC2c2ccccc2)cc1 (stereo not given in full)	none (no result: MsrA act)
CC1CCC2(CCC(=O)N2CCCOC(=O)c2ccccc2)CC1 (stereo not given)	none (no result: MsrA act, MsrA inh)
CSCCNC(=O)c1ccc(OC2CCN(CCc3ccccc3)CC2)cc1	SMARCA2 activ 8.0 | SMARCA2 conf inactive | VP16 Luc act inactive
CCOc1ccc(Nc2nc(N)c([N+](=O)[O-])c(N3CCN(CC)CC3)n2)cc1	SMARCA2 activ 12 | SMARCA2 conf inactive | VP16 Luc act inactive
c1cncc(-c2nc3cc4ccccc4cc3[nH]2)c1	SMARCA2 activ 8.4 | SMARCA2 conf 13.2 | VP16 Luc act 17.5
N#Cc1cc(Oc2cccc3cccnc23)c(-n2nnc3ccccc32)cc1C#N	SMARCA2 activ 14 | SMARCA2 conf inactive | VP16 Luc act inactive
O=S(=O)(c1cc(Cl)cc(Cl)c1O)N1CCC2(CC1)OCCO2	none
Cc1cc(NS(=O)(=O)c2ccc(NC(=O)CSc3nnc(-c4ccccn4)n3-c3ccccc3)cc2)nc(C)n1	none (no result: MsrA act, MsrA inh)
CCOc1ccc(C(=O)/C=C/Nc2ccc(S(=O)(=O)N=C(N)N)cc2)cc1	SMARCA2 activ 8.1 | SMARCA2 conf inactive | VP16 Luc act inactive
COc1cc(/C=N/O)ccc1OCc1ccc(Cl)cc1	SMARCA2 activ 16.7 (no result: MsrA act) | SMARCA2 conf 12.4 | VP16 Luc act 8.7
COc1cc(/C=C/C(=O)OCC(=O)Nc2ccc(Cl)cn2)ccc1O	SMARCA2 activ 10 | SMARCA2 conf inactive | VP16 Luc act inactive

Screening data: PubChem, The Scripps Research Institute Molecular Screening Center
